15-hLO inh: inhibitors of human 15-lipoxygenase (ALOX15). AID 887. Potency, µM (doses to about 57.1 µM), inactives show top-dose activity change, negative = inhibition, actives largely listed as inhibitors. purified 15hLO-1, xylenol orange hydroperoxide absorbance. hit rate 1.4% among 74,000. P16050; further: on the % scale 0 is the no-effect control and ±100 the full control effect; nearly all actives have a fitted effect of over 55% in size
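Compounds were preincubated 15 min at room temperature with 40 nM purified human enzyme (25 mM Hepes pH 7.5, 0.01% Triton X-100); 50 uM arachidonic acid reacted 6 min. Fe-xylenol orange detection, 30 min, absorbance ratio 573/405 nm.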
ERK AVP inh: vasopressin-driven ERK pathway inhibition | Potency, µM (titrated, usually from 57.5 µM), for the others: at the top dose activity, negative = inhibition, usual class: inhibitors | AID 995 | hit rate 0.99% among 72,000 | HEK293-V1b, vasopressin-stimulated pERK AlphaScreen; further: on the % scale 0 is the no-effect control and ±100 the full control effect; nearly all actives have a fitted effect of over 55% in size
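HEK293 cells stably expressing V1b receptor, seeded overnight in 1% FBS, were treated with compounds for 30 min at 37C, then stimulated 5 min with 25 nM vasopressin; phospho-ERK read by AlphaScreen SureFire after lysis.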
CRE-bla Fsk: alters forskolin-stimulated CRE reporter signaling in CHO cells | CHO CRE-bla reporter (cAMP response element driving beta-lactamase), forskolin EC10, beta-lactamase ratio | Potency, µM (top dose mostly 38.2 µM), for inactives: top-dose activity change, negative = inhibition, hits mostly activators | hit rate 2.5% among 71,000; active means well fitted activation curve with a large enough effect in the signal ratio, with a control signal flat, not every such curve was filed as active; inconclusive means small, poorly fitted or top-dose-only effect, or effect the other way, or a change in a side signal; the % refers to the signal ratio; further: % of control where 0% means no effect
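The 460nm/530nm emission ratio after CCF4 loading defined %Activity, from which AC50 values were obtained. CRE-bla CHO cells received compound dilution series together with an EC10 level of NKH 477 for 3 hours at 37 degrees Celsius.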
ALOX15B inhib: 15-hLO-2 (ALOX15B) enzyme inhibition; O15296; purified 15hLO-2, xylenol orange hydroperoxide absorbance; Potency, µM (top dose mostly 57.1 µM), inactives show at the top dose activity change, negative = inhibition, most hits filed as inhibitors; hit rate 0.56% among 110,000; AID 881; further: on the % scale 0 is the no-effect control and ±100 the full control effect; nearly all actives have a fitted effect of over 60% in size
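Screening format was qHTS against 50 nM purified 15hLO-2 in Hepes pH 7.5 with detergent. Activity follows hydroperoxide formation from 45 uM arachidonic acid, measured as 573:405 nm absorbance ratio of the ferric-xylenol orange complex.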
* marks the source's active call; other numbers are inactive results; ? = inconclusive; · = not tested or not shown; ! = not active in a repeat; [ ] = another dose, or the depositor's remark. The list is not random: actives were taken first. Their share in the collection is about 3.2%. Unless noted, the call rests on the fitted dose curve; in most records, active means well fitted inhibition curve with a large enough effect; inconclusive means small, poorly fitted or top-dose-only effect; inactive means no such curve, though single readings can be large or run the other way. Potency means the concentration at half of the fitted maximal effect.

SMILES	15-hLO inh	ERK AVP inh	CRE-bla Fsk	ALOX15B inhib
COC(=O)C(O)(c1ccc(NC(=S)NC(=O)c2ccccc2)cc1)C(F)(F)F (stereo not drawn)	·	·	·	16µM*
Oc1ccc([C@H](O)[C@@H]2CCCCN2)cc1O	-1%[11.4 µM]	-10%[11.5 µM]	-4%[7.6 µM]	2%[11.4 µM]
COc1cc([C@@H](O)CN)ccc1O	10%	10%	-4%	5%
COCCCn1c(N)c(C(=O)OCCOC)c2nc3ccccc3nc21	0%	-27%	10µM*	?
Nc1ccc([As](=O)(O)O)cc1	-4%	·	·	·
CN[C@@H](C)[C@@H](O)c1ccccc1	0.4µM*	-22%	?	0.63µM*
CC(C)[C@@]1(NC(=O)[C@H]2C[C@H]3c4cccc5[nH]cc(c45)C[C@@H]3N(C)C2)O[C@]2(O)[C@H]3CCCN3C(=O)[C@H](Cc3ccccc3)N2C1=O	·	·	-23%	·
COc1cc2cc(c1Cl)N(C)C(=O)C[C@H](OC(=O)C(C)C)[C@]1(C)O[C@@H]1[C@@H](C)[C@H]1C[C@](O)(NC(=O)O1)[C@@H](OC)/C=C\C=C(\C)C2	1%[11.4 µM]	-16%[11.5 µM]	0.016µM*	-4%[11.4 µM]
[Cl-].[Cl-].[Hg+2]	0.013µM*	7.9µM*	?	0.79µM*
CC(C)CN(CC(C)C)c1ccc(C=C2C(=O)NC(=S)NC2=O)cc1[N+](=O)[O-]	·	·	·	10µM*
CN1CC[C@@H]2CN3CCc4cccc(c43)[C@H]2C1	13µM*	-18%	-16%	9%
CCCCNC(=O)c1c(N)n(CCCOC)c2nc3ccccc3nc12	-15%	·	·	-14%
CCc1nc(CNC(=O)c2cc(OC)c(OC)c(OC)c2)no1	10µM*	-2%	27%	4%
COc1c2c(cc3c1OCO3)CC[N+](C)=C2	0%	-6%	·	-5%
CCCCN1C(=O)NC(=O)C2(Cc3c(nc4ccccn4c3=O)N3CCc4ccccc4C32)C1=O (stereo not drawn)	20µM*	-13%	-4%	-15%
C[C@]12CC[C@@H]3[C@H](CCC4=CC(=O)CC[C@]43C)[C@]1(O)CC[C@@]2(O)C(=O)CO	20%[11.4 µM]	-4%[11.5 µM]	?	-4%[11.4 µM]
C[C@@]12CC[C@H]3[C@@H](CC=C4C[C@H](OS(=O)(=O)O)CC[C@]43C)[C@H]1CCC2=O	6%	-5%	0%	6%
CN(N=O)c1cc(O)ccc1O	16µM*	-13%	-3%	12%
N#C/C(=C\c1ccc(O)c(O)c1)C(=O)NCCCNC(=O)/C(C#N)=C/c1ccc(O)c(O)c1	3.2µM*	3%	-7%	-16%
COc1ccc2c(c[n+](C)c3c4cc5c(cc4ccc23)OCO5)c1OC	?	?	?	13µM*
CCN1C[C@@]2(COC(=O)c3ccccc3N3C(=O)C[C@H](C)C3=O)CC[C@H](OC)[C@@]34[C@@H]5CC6[C@@H](OC)C[C@@](O)([C@H]5[C@H]6OC)C(O)([C@@H]13)[C@@H](OC)[C@H]24	·	·	-1%	·
COc1cc(C(=O)NCCCCCC(=O)O)cc(OC)c1OC	-12%	23%	-1%	6%
c1ccc2c(CCNC3=NCCC3)c[nH]c2c1	13µM*	-14%	?	2%
COCCOC(=O)c1c(N)n(Cc2ccco2)c2nc3ccccc3nc12	·	·	·	9%
CNC(C)(C)Cc1ccccc1	-5%	2%	-5%[17.1 µM]	-6%
SMILES	15-hLO inh	ERK AVP inh	CRE-bla Fsk	ALOX15B inhib
CCOC(=O)C1SC2(C(F)F)CC1(O)c1c(c(OC)c3occc3c1OC)O2 (stereo not drawn)	-3%	20µM*	19%	4%
CN1CCC[C@@H]1c1cccnc1.O=C(O)c1ccccc1O.O=C([OH2+])c1ccccc1O.O=C([OH2+])c1ccccc1O.O=C([OH2+])c1ccccc1O.[Cu]	2.5µM*	-10%[11.5 µM]	?	?
CC(C)[C@@]1(NC(=O)[C@@H]2C[C@H]3c4cccc5[nH]cc(c45)C[C@@H]3N(C)C2)O[C@@]2(O)[C@H]3CCCN3C(=O)[C@H](Cc3ccccc3)N2C1=O	?	?	?	31%
COc1cc2c(cc1OC)[C@]13CCN4CC5=CCO[C@@H]6CC(=O)N2[C@@H]1[C@H]6[C@@H]5C[C@H]43	·	·	10%	·
[CH3][Hg][Cl]	16µM*	-3%	?	-25%
O=C(O)/C=C\c1ccc[c]([Sb](=[O])([OH])[OH])c1	-26%[11.4 µM]	6%[11.5 µM]	?	38%[11.4 µM]

Bioassay records as filed in PubChem.
